In PubChem BioAssay (NCI):
Values joined by “and” are separate entries in the source; they are usually repeats but may differ in a detail not shown here. Equal entries are not always repeated. The panel holds about 83,000 compounds, 20% with a hit somewhere; the sample as a whole holds those more often.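 Step 1: grow cells in 96-well plates. Step 2: add test compound at a single concentration. Step 3: incubate 48 h. Step 4: record percent growth.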 Active and inactive are the calls of the source. The calls were made as follows: active = growth percent below 10; inactive = the rest.

Assays:
Test in all cases: NCI-60 one-dose screen, 48 h (100 = growth as untreated, 0 = no growth, -100 = all killed)
Settings in all cases: 10 µM
HOP-92 NSCLC = tested on: HOP-92 NSCLC
K-562 leukemia = tested on: K-562 leukemia
MALME-3M melanoma = tested on: MALME-3M melanoma
RXF 393 renal = tested on: RXF 393 renal
UACC-257 melanoma = tested on: UACC-257 melanoma
LOX IMVI melanoma = tested on: LOX IMVI melanoma
SK-MEL-28 melanoma = tested on: SK-MEL-28 melanoma
SK-MEL-2 melanoma = tested on: SK-MEL-2 melanoma
SN12C renal = tested on: SN12C renal
TK-10 renal = tested on: TK-10 renal
CAKI-1 renal = tested on: CAKI-1 renal
A498 renal = tested on: A498 renal
RPMI-8226 leukemia = tested on: RPMI-8226 leukemia
OVCAR-3 ovarian = tested on: OVCAR-3 ovarian
BT-549 breast = tested on: BT-549 breast
MDA-MB-435 melanoma = tested on: MDA-MB-435 melanoma
HCC-2998 colon = tested on: HCC-2998 colon

Row | Structure (SMILES) | growth (HOP-92 NSCLC) | growth (K-562 leukemia) | growth (MALME-3M melanoma) | growth (RXF 393 renal) | growth (UACC-257 melanoma) | growth (LOX IMVI melanoma) | growth (SK-MEL-28 melanoma) | growth (SK-MEL-2 melanoma) | growth (SN12C renal) | growth (TK-10 renal) | growth (CAKI-1 renal) | growth (A498 renal) | growth (RPMI-8226 leukemia) | growth (OVCAR-3 ovarian) | growth (BT-549 breast) | growth (MDA-MB-435 melanoma) | growth (HCC-2998 colon)
1 | C/C=C/CC(C)C(O)[C@H](NC(=O)[C@@H]1CCCN1C(=O)C(C)(C)NC(=O)CCCCCCCCC)C(=O)N[C@@](C)(CC)C(=O)N[C@@H](CCC(N)=O)C(=O)N[C@H](CCC(N)=O)C(=O)NC(C)(C)C(=O)N[C@@](C)(CC)C(=O)N[C@@H](CCC(N)=O)C(=O)N[C@H](CC(C)C)C(=O)N[C@H](CO)CC(C)C (some centres not stated) | 91.5% (inactive) and -58.8% (active) | 90.4% (inactive) and 4.32% (active) | 93.8% (inactive) and -92.9% (active) | 129% (inactive) and -75.3% (active) | 108% (inactive) and -83% (active) | 101% (inactive) and -88.2% (active) | 104% (inactive) and -100% (active) | 121% (inactive) and -72.1% (active) | 101% (inactive) and -44.1% (active) | 108% (inactive) and -53.4% (active) | 99.7% (inactive) and -21.7% (active) | 97.3% (inactive) and -52.9% (active) | 103% (inactive) and -46.2% (active) | 8.27% (active) | -79.6% (active) | 105% (inactive) and -93.7% (active) | 116% (inactive) and -19.6% (active)
2 | CCC(C)[C@H]1C(=O)O[C@H](C(C)C)C(=O)N(C)[C@@H](C(C)C)C(=O)O[C@H](C(C)C)C(=O)N(C)[C@@H](C(C)C)C(=O)O[C@H](C(C)C)C(=O)N1C (some centres not stated) | -19% (active) | 6.74% (active) | 14.7% (inactive) | 22% (inactive) | – | 9.79% (active) | 34.4% (inactive) | -2.6% (active) | 7.58% (active) | 8.22% (active) | – | -8.55% (active) | -25.6% (active) | 19.9% (inactive) | 14.2% (inactive) | 20% (inactive) | 32.3% (inactive)
3 | CC(C)=CCc1c2c(c(O)c3c1O[C@]14C(=C[C@@H]5C[C@H]1C(C)(C)O[C@@]4(C/C=C(/C)C(=O)O)C5=O)C3=O)C=CC(C)(C)O2 | -53.6% (active) | 2.2% (active) | -70.4% (active) | -85.5% (active) | -77.2% (active) | -95.6% (active) | -88.2% (active) | -75.2% (active) | -26.9% (active) | – | – | -94.3% (active) | -8.35% (active) | -93.9% (active) | -11.2% (active) | -80.1% (active) | -88.1% (active)
4 | COc1cc2c(O[C@@H]3OC[C@H](OC(C)=O)[C@H](OC(C)=O)[C@H]3O)c3c(c(-c4ccc5c(c4)OCO5)c2cc1OC)C(=O)OC3 | -13.3% (active) | – | 39.3% (inactive) | 54.4% (inactive) | -35.8% (active) | -53.7% (active) | – | -31.8% (active) | – | 42.3% (inactive) | 13.8% (inactive) | 70.6% (inactive) | -2.08% (active) | 59.4% (inactive) | 23.4% (inactive) | 4.94% (active) | –
5 | CC(C)(O)/C=C/C(=O)[C@](C)(O)[C@H]1[C@H](O)C[C@@]2(C)[C@H]3CC=C4[C@@H](C[C@H](O)C(=O)C4(C)C)[C@]3(C)C(=O)C[C@]12C | -36.4% (active) | 12.1% (inactive) | -28.3% (active) | -35.3% (active) | – | -13.8% (active) | -7.52% (active) | -28.2% (active) | 9.22% (active) | -33% (active) | -60.5% (active) | -73.1% (active) | 3.64% (active) | 1% (active) | -24.5% (active) | 9.08% (active) | 36.1% (inactive)
6 | CN1C(=O)[C@]23SSC1(C)C(=O)N2[C@H]1Nc2ccccc2C1([C@@]12c4ccccc4N[C@@H]1N1C(=O)C4(C)SS[C@]1(C(=O)N4C)[C@H]2O)[C@@H]3O (some centres not stated) | – | 2.18% (active) | -81.5% (active) | -93.3% (active) | -96.9% (active) | -89.9% (active) | -96.5% (active) | – | -96.1% (active) | -95.7% (active) | -99.8% (active) | – | -16.9% (active) | – | -99.5% (active) | -94.3% (active) | -83.8% (active)
7 | CC1=C2C(=C[C@@](C)(COC(=O)c3ccc(S(=O)(=O)F)cc3)[C@@H]2O)C(=O)[C@](C)(O)C12CC2 | – | 6.74% (active) | -56.1% (active) | -88.8% (active) | -52.7% (active) | -40.2% (active) | -66.3% (active) | – | -2.35% (active) | -6.77% (active) | -0.688% (active) | – | 89.7% (inactive) | – | -88.2% (active) | -72.2% (active) | -50.6% (active)
8 | COc1cc(OC)c(S(=O)(=O)N(CCCl)CCCl)cc1C(=O)/C=C/c1ccc(Cl)cc1 | 81.7% (inactive) | 47.1% (inactive) | 85.4% (inactive) | 45.3% (inactive) | 73.6% (inactive) | – | 92.3% (inactive) | 93% (inactive) | 86% (inactive) | 177% (inactive) | 65.7% (inactive) | – | 4.74% (active) | 69.9% (inactive) | 53% (inactive) | 33.1% (inactive) | 96.8% (inactive)
